# From the antibiotic and cytotoxicity screens of Wong et al. (2023)
# Screen size: about 39,000 compounds; about 1,500 (3.8%) were called active. For the sample, actives were picked, then their nearest neighbours and some compounds at random.
# Test system: HSkMC (human skeletal muscle cells)
# Assay: cytotoxicity call (relative viability < 0.9)
# Conditions: 10 µM
row,Compound,cytotoxicity call
1,Cc1ccc(S(=O)(=O)Nc2ccc3c(c2)C(=O)N([C@@H](C)CO)C[C@H](C)[C@@H](CN(C)Cc2ccc(Cl)c(Cl)c2)OCCCC[C@H](C)O3)cc1,active
2,CC(C)NC(=O)Nc1ccc2c(c1)C(=O)N([C@@H](C)CO)C[C@@H](C)[C@H](CN(C)Cc1ccc3c(c1)OCO3)O2,inactive
3,COc1ccc(S(=O)(=O)N2C[C@H](O)COC[C@H]3O[C@H](CC(=O)NCCCN4CCOCC4)CC[C@@H]32)cc1,inactive
4,CN(C)C(=O)c1ccc(-c2cccc(-c3nc(C(=O)NCc4ccccc4)cc4c3[C@@H](CCO)N([S@@](=O)C(C)(C)C)C4)c2)cc1,active
5,C=CC[C@H](CC(=O)N(CCO)Cc1ccccc1)C(=O)N[C@@H](COC(=O)[C@@H](CC=C)Cc1ccc(F)cc1)Cc1c[nH]c2ccccc12,active
6,CN(C)Cc1cn(CC[C@@H]2CC[C@H](NC(=O)Cc3cccnc3)[C@H](CO)O2)nn1,inactive
7,C=C(C)CCn1cccc1C(C)=O,inactive
8,O=C(C[C@@H]1CC[C@H]2[C@@H](COC[C@@H](O)CN2S(=O)(=O)c2ccc(Oc3ccccc3)cc2)O1)NCCN1CCCCC1,inactive
9,COc1ccc(NC(=O)Nc2ccc3c(c2)C(=O)N([C@H](C)CO)C[C@H](C)[C@H](CN(C)S(=O)(=O)c2c(C)noc2C)OCCCC[C@@H](C)O3)cc1,inactive
10,C[C@@H]1CN([C@H](C)CO)C(=O)c2cc(NS(=O)(=O)c3ccccc3)ccc2O[C@H]1CN(C)S(C)(=O)=O,inactive
11,CC1(C)CCC(CN2CCN(c3ccc(C(=O)NS(=O)(=O)c4ccc(NCC5CCOCC5)c([N+](=O)[O-])c4)c(Oc4cnc5[nH]ccc5c4)c3)CC2)=C(c2ccc(Cl)cc2)C1,inactive
12,Cc1ccc(S(=O)(=O)N(C)C[C@@H]2Oc3ccc(NC(=O)c4ccncc4)cc3C(=O)N([C@H](C)CO)C[C@H]2C)cc1,inactive
13,C[C@H]1CN([C@@H](C)CO)C(=O)Cc2cc(NC(=O)Cn3cnnn3)ccc2O[C@H]1CN(C)Cc1ccncc1,inactive
14,CCc1nc2ccc(C(=O)NCc3ccc4c(c3)OCO4)cn2c1N(CC)Cc1cccc(Br)c1,inactive
15,C[C@@H]1CCCCO[C@@H](CN(C)C(=O)Nc2cccc3ccccc23)[C@H](C)CN([C@H](C)CO)C(=O)c2cc(NS(=O)(=O)c3cn(C)cn3)ccc2O1,inactive
16,Cc1ccc(S(=O)(=O)N(C)C[C@@H]2Oc3ccc(NC(=O)Nc4ccc(C(F)(F)F)cc4)cc3CC(=O)N([C@H](C)CO)C[C@H]2C)cc1,inactive
17,C[C@@H]1CN([C@H](C)CO)C(=O)c2cc(NC(=O)Nc3ccccc3)ccc2O[C@H]1CN(C)Cc1ccc(-c2ccccc2)cc1,inactive
18,CC(=O)CNC(=O)Cc1ccccc1,inactive
19,C[C@H]1CCCCO[C@H](CN(C)Cc2ccc(Cl)c(Cl)c2)[C@@H](C)CN([C@@H](C)CO)C(=O)c2cc(NC(=O)Nc3ccc4c(c3)OCO4)ccc2O1,inactive
20,C[C@@H]1CCCCO[C@@H](CN(C)C(=O)Nc2cccc3ccccc23)[C@H](C)CN([C@@H](C)CO)C(=O)c2cc(NS(=O)(=O)c3ccc(Cl)cc3)ccc2O1,inactive
21,CO[C@@H](CN(C)S(=O)(=O)c1ccc(C)cc1)[C@@H](C)CN([C@@H](C)CO)S(=O)(=O)c1cccc(Cl)c1,inactive
22,COc1ccc(S(=O)(=O)Nc2ccc3c(c2)C(=O)N([C@@H](C)CO)C[C@H](C)[C@H](CN(C)Cc2ccncc2)O3)cc1,inactive

row,Compound,cytotoxicity call
1,COc1ccc(NC(=O)N(C)C[C@@H]2Oc3ccc(NC(=O)Nc4ccc(C(F)(F)F)cc4)cc3CC(=O)N([C@@H](C)CO)C[C@@H]2C)cc1,inactive
2,Cc1ccc(S(=O)(=O)Nc2ccc3c(c2)C(=O)N([C@H](C)CO)C[C@H](C)[C@H](CN(C)Cc2ccc(C(F)(F)F)cc2)OCCCC[C@@H](C)O3)cc1,inactive
3,CC(=O)N1[C@H](CNC(=O)CN2CCOCC2)[C@@H](c2ccccc2)[C@@H]1CO,inactive
4,Cc1ccc(S(=O)(=O)N(C)C[C@H]2OCCCC[C@H](C)Oc3ccc(NC(=O)Nc4ccc(C(F)(F)F)cc4)cc3C(=O)N([C@H](C)CO)C[C@H]2C)cc1,inactive
5,O=C(C[C@@H]1CC[C@H]2NC[C@H](O)COC[C@@H]2O1)NCCN1CCCC1,inactive
6,C[C@@H]1CN([C@@H](C)CO)C(=O)c2cc(NC(=O)Cn3cnnn3)ccc2O[C@@H]1CN(C)Cc1ccc(C(F)(F)F)cc1,inactive
7,CO[C@H]1C[C@H](O[C@H]2[C@H](C)O[C@@H](O[C@@H]3/C(C)=C/C[C@@H]4C[C@@H](C[C@]5(C=C[C@H](C)[C@@H](C6CCCCC6)O5)O4)OC(=O)[C@@H]4C=C(C)[C@@H](O)[C@H]5OC/C(=C\C=C\[C@@H]3C)[C@]54O)C[C@@H]2OC)O[C@@H](C)[C@@H]1O,inactive
8,COC(=O)[C@H](Cc1ccc(-n2cc(-c3cccc(/C=C/C(=O)NO)c3)nn2)cc1)N1CC2=C[C@H]([C@@H](O)Cc3ccccc3)n3c(=O)n(C)c(=O)n3[C@@H]2[C@@H](C2CC2)O1,inactive
9,O=C(/C=C/c1ccc(CNc2ccc([C@H]3O[C@@H](CSc4ccncc4)C[C@H](c4ccccc4)O3)cc2)cc1)NO,active
10,COc1ccc(S(=O)(=O)N(C)C[C@@H]2OCc3cn(nn3)CCCC(=O)N([C@H](C)CO)C[C@@H]2C)cc1,inactive
11,CCCn1c(=O)c(C#N)cn(C2CC2)c1=O,inactive
12,C[C@@H]1CN([C@H](C)CO)C(=O)c2cc(NC(=O)NC3CCCCC3)ccc2O[C@H]1CN(C)Cc1ccc(Oc2ccccc2)cc1,inactive
13,O=C(O)c1cn(C2CC2)c2cc(N3CCC(O)(COc4ccc(N5C[C@H](CO)OC5=O)cc4F)CC3)c(F)cc2c1=O,inactive
14,C[C@H]1CCCCO[C@H](CN(C)Cc2ccccc2)[C@@H](C)CN([C@@H](C)CO)C(=O)c2cc(NC(=O)Nc3cccc4ccccc34)ccc2O1,active
15,O=C(O)CNC(=O)c1[nH]nc2ccccc12,inactive
16,NC(=S)c1cnccn1,inactive
17,COc1ccc(S(=O)(=O)N(C)C[C@H]2Oc3ccc(NC(=O)C4CC4)cc3CC(=O)N([C@H](C)CO)C[C@H]2C)cc1,inactive
18,COC1=CC(=O)C(O)=CC1=CC=Cc1ccccc1,active
19,C[C@@H]1CN([C@@H](C)CO)C(=O)Cc2cc(NS(=O)(=O)c3ccccc3)ccc2O[C@H]1CN(C)Cc1ccc(Oc2ccccc2)cc1,inactive
20,COc1ccc(S(=O)(=O)N(C)C[C@H]2Oc3ccc(NC(=O)CCCN(C)C)cc3CC(=O)N([C@H](C)CO)C[C@@H]2C)cc1,inactive
21,C[C@@H]1CN([C@@H](C)CO)C(=O)c2cccc(NC(=O)Nc3ccc(C(F)(F)F)cc3)c2O[C@H]1CN(C)C(=O)NC1CCCCC1,active
22,Cn1cnc(S(=O)(=O)N2C[C@@H](O)COC[C@@H]3O[C@@H](CC(=O)NC4Cc5ccccc5C4)CC[C@H]32)c1,inactive

row,Compound,cytotoxicity call
1,C[C@@H]1CCCCO[C@@H](CN(C)C(=O)C2CCCCC2)[C@@H](C)CN([C@H](C)CO)C(=O)c2cc(NS(=O)(=O)c3ccc(Cl)cc3)ccc2O1,active
2,C[C@@H]1CN([C@H](C)CO)C(=O)Cc2cc(NC(=O)Nc3ccc(F)cc3)ccc2O[C@H]1CN(C)Cc1ccc(-c2ccccc2)cc1,active
3,CCC(C)(C)c1ccc(CC(C)CN2CC(C)OC(C)C2)cc1.Cl (centres undefined),inactive
4,C[C@@H]1CCCCO[C@H](CN(C)C(=O)Nc2ccc(F)cc2)[C@H](C)CN([C@@H](C)CO)C(=O)c2cc(NC(=O)NC3CCCCC3)ccc2O1,inactive
5,Cc1nnc(SCC2=C(C(=O)[O-])N3C(=O)C(NC(=O)Cn4cnnn4)C3SC2)s1.[Na+] (centres undefined),inactive
6,O=C(C[C@@H]1C[C@H]2c3cc(NC(=O)Nc4ccccc4F)ccc3O[C@H]2[C@@H](CO)O1)NCc1ccc(Oc2ccccc2)cc1,inactive
7,C[C@@H]1CCCCO[C@H](CN(C)Cc2ccc(C(=O)O)cc2)[C@@H](C)CN([C@@H](C)CO)C(=O)c2cc(NC(=O)Nc3cccc4ccccc34)ccc2O1,inactive
8,COc1ccc([Si](C)(C)[C@H]2[C@H](CC(=O)N(CCO)Cc3ccccc3)O[C@@]3(C(=O)N(Cc4cccc(N5CCCCC5=O)c4)c4ccccc43)[C@@H]2C)cc1,inactive
9,C[C@@H]1CN([C@@H](C)CO)C(=O)c2cc(NC(=O)CCN3CCOCC3)ccc2O[C@@H]1CN(C)CC1CC1,inactive
10,C[C@H](CO)N1C[C@H](C)[C@H](CN(C)C(=O)Nc2ccc3c(c2)OCO3)OCCCC[C@H](C)Oc2ccc(NC(=O)CCC(F)(F)F)cc2C1=O,inactive
11,NCc1ccc(C(=O)O)cc1,inactive
12,C[C@@H]1CN([C@@H](C)CO)C(=O)c2cc(NC(=O)C3CCCCC3)ccc2O[C@@H](C)CCCCO[C@H]1CN(C)Cc1ccc2c(c1)OCO2,inactive
13,Cc1ccc(S(=O)(=O)N(C)C[C@H]2OCCCC[C@@H](C)Oc3ccc(NC(=O)Nc4ccc(F)cc4)cc3C(=O)N([C@@H](C)CO)C[C@@H]2C)cc1,active
14,C[C@@H]1CCCCO[C@@H](CN(C)C(=O)c2ccccc2)[C@@H](C)CN([C@@H](C)CO)C(=O)c2cc(NC(=O)Cc3ccccc3)ccc2O1,inactive
15,C[C@@H]1CN([C@@H](C)CO)C(=O)c2cc(NS(C)(=O)=O)ccc2O[C@@H]1CN(C)S(=O)(=O)c1ccccc1,inactive
16,C[C@H](CO)N1C[C@H](C)[C@H](CN(C)C(=O)Nc2ccccc2)OCc2ccccc2-c2c(n(C)c3ccccc23)C1=O,inactive
17,C[C@@H]1CCCCO[C@H](CN(C)C(=O)Nc2ccc(C(F)(F)F)cc2)[C@H](C)CN([C@H](C)CO)C(=O)c2cc(NS(=O)(=O)c3ccc(Cl)cc3)ccc2O1,inactive
18,Cn1c(Nc2ccc(C(F)(F)F)cc2)nc2cc(Oc3ccnc(-c4ncc(C(F)(F)F)[nH]4)c3)ccc21,active
19,C[C@@H]1CN([C@H](C)CO)C(=O)c2cccc(NC(=O)Nc3ccc(C(F)(F)F)cc3)c2O[C@H]1CN(C)C(=O)NC1CCCCC1,inactive
20,N[C@@H]1CONC1=O,inactive
